# Measured values as given in PMC7862700, “An all-to-all approach to the identification of sequence-specific readers for epigenetic DNA modifications on cytosine”.
# Assays:
# Experiment in all cases: DAPPL (digital affinity profiling via proximity ligation, sequencing); 10 mM Tris-HCl pH 7.5, 50 mM NaCl, 1 mM DTT, 4% glycerol, room temperature, 30 min; GST-TFs on glutathione beads, 16-mer random dsDNA library, 0.1% formaldehyde crosslink after washing; high values mean tight binding
# FLI1 = molecular target: T1, FLI1 (Homo sapiens, UniProt Q01543 1-452); settings: protein: recombinant; tags: N-terminal GST; dsDNA, one strand shown
# T1 sequence: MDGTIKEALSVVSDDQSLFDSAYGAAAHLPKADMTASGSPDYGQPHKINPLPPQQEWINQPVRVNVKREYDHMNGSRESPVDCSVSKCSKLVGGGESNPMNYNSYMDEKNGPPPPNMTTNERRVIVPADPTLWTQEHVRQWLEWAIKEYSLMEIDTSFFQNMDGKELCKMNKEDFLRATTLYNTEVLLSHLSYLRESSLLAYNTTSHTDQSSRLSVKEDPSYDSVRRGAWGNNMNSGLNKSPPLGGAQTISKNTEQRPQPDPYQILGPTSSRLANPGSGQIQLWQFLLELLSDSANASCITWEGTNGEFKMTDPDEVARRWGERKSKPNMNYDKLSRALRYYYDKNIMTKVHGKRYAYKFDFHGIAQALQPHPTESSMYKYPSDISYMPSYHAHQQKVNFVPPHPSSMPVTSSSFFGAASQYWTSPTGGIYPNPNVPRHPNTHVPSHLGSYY
# Method in brief: (§1)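 Binding signal is given per hexamer as its read frequency for a factor divided by its frequency in the tag-only sample. GST-fused human transcription factors were expressed in yeast, captured on glutathione beads, barcoded with DNA and pooled with that sample, then incubated with 200 nmole of a 16-mer random double-stranded DNA library in Tris/NaCl/DTT/glycerol buffer for 30 min at room temperature. The pools were then washed, crosslinked, proximity-ligated, amplified by PCR and sequenced on an Illumina NextSeq500.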
# ELK1 = molecular target: T2, ELK1 (Homo sapiens, UniProt P19419 1-428); settings: protein: recombinant; tags: N-terminal GST; dsDNA, one strand shown
# T2 sequence: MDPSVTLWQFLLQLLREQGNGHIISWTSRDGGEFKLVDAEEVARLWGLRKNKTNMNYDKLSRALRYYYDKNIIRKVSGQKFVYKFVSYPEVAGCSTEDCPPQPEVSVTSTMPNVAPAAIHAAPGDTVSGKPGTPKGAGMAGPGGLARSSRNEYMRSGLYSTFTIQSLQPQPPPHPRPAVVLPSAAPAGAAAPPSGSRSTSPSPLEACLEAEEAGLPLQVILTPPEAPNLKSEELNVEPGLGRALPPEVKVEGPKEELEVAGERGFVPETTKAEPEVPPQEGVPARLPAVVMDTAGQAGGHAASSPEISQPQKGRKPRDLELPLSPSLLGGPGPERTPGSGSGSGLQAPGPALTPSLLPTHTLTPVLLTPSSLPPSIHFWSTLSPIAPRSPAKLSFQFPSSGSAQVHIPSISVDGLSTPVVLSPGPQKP
# Method in brief: as §1
# GABPA = molecular target: T3, GABPA (Homo sapiens, UniProt Q06546 1-454); settings: protein: recombinant; tags: N-terminal GST; dsDNA, one strand shown
# T3 sequence: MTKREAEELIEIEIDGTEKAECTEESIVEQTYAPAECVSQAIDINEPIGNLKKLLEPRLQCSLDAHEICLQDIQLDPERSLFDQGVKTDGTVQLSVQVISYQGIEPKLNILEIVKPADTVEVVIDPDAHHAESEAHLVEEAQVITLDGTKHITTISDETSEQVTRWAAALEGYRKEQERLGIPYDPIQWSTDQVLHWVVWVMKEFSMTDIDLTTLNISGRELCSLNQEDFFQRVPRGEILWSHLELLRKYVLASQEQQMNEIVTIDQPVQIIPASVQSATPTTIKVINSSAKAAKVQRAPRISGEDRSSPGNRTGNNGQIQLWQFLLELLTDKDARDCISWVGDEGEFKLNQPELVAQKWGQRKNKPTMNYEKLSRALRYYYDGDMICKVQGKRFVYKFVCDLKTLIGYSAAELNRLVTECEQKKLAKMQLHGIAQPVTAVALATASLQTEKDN
# Method in brief: as §1
# ERG = molecular target: T4, ERG (Homo sapiens, UniProt P11308 1-479); settings: protein: recombinant; tags: N-terminal GST; dsDNA, one strand shown
# T4 sequence: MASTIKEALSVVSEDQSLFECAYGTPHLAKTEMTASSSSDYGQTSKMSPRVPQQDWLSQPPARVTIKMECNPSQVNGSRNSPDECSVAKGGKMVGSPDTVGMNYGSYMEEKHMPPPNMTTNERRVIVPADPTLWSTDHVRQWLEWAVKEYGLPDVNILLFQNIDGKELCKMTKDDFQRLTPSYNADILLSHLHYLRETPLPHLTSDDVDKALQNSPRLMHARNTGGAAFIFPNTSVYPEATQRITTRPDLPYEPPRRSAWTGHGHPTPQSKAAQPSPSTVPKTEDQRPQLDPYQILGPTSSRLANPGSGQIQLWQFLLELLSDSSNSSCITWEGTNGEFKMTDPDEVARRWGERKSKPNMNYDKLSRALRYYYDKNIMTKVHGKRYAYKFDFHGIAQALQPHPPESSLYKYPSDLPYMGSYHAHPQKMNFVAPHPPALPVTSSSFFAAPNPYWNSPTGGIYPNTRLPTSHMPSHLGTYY
# Method in brief: as §1
# ELF1 = ELF1 (Homo sapiens, UniProt P32519 1-619); settings: protein: recombinant; tags: N-terminal GST; dsDNA, one strand shown
# Method in brief: as §1
# EHF = molecular target: T5, EHF (Homo sapiens, UniProt Q9NZC4 1-300); settings: protein: recombinant; tags: N-terminal GST; dsDNA, one strand shown
# T5 sequence: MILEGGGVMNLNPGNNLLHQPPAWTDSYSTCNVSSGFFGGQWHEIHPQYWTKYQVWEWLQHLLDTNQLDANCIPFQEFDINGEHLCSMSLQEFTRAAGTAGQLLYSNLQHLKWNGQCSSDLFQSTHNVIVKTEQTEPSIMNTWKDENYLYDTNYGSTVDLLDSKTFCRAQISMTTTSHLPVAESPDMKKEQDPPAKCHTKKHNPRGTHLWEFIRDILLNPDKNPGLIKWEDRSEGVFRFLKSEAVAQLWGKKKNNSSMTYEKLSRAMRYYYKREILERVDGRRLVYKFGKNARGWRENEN
# Method in brief: as §1
# SPI1 = SPI1 (Homo sapiens, UniProt P17947 1-270); settings: protein: recombinant; tags: N-terminal GST; dsDNA, one strand shown
# Method in brief: as §1
# SPIB = SPIB (Homo sapiens, UniProt Q01892 1-262); settings: protein: recombinant; tags: N-terminal GST; dsDNA, one strand shown
# Method in brief: as §1
# ELK3 = molecular target: T6, ELK3 (Homo sapiens, UniProt P41970 1-407); settings: protein: recombinant; tags: N-terminal GST; dsDNA, one strand shown
# T6 sequence: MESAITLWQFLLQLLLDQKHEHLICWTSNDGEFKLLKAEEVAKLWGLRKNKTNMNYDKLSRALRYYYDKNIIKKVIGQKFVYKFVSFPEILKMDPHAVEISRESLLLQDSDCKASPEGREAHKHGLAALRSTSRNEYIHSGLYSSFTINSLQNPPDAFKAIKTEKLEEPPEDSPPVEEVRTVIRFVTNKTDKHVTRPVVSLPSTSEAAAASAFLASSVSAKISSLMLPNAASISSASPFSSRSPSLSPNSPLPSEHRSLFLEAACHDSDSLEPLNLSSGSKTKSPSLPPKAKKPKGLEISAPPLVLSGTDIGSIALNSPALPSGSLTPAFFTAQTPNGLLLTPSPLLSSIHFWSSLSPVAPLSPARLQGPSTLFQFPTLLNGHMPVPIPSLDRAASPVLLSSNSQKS
# Method in brief: as §1
# FEV = molecular target: T7, FEV (Homo sapiens, UniProt Q99581 1-238); settings: protein: recombinant; tags: N-terminal GST; dsDNA, one strand shown
# T7 sequence: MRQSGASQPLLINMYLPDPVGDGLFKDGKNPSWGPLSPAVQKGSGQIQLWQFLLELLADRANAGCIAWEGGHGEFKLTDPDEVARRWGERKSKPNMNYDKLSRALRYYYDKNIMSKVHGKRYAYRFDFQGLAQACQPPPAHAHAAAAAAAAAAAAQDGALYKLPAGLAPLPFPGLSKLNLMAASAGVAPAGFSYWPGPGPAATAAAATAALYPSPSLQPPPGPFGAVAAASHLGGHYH
# Method in brief: as §1
# ETV5 = ETV5 (Homo sapiens, UniProt P41161 1-510); settings: protein: recombinant; tags: N-terminal GST; dsDNA, one strand shown
# Method in brief: as §1
# HSF1 = HSF1 (Homo sapiens, UniProt Q00613 1-529); settings: protein: recombinant; tags: N-terminal GST; chain copies: 3; dsDNA, one strand shown
# Method in brief: as §1
# SPIC = molecular target: T8, SPIC (Homo sapiens, UniProt Q8N5J4 1-248); settings: protein: recombinant; tags: N-terminal GST; dsDNA, one strand shown
# T8 sequence: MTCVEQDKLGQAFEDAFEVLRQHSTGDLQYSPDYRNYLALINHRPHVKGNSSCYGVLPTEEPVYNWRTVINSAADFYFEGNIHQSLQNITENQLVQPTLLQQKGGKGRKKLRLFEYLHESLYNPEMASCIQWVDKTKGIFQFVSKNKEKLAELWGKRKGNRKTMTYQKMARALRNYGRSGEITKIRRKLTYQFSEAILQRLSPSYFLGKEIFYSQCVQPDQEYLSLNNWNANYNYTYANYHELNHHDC
# Method in brief: as §1
# ELF4 = ELF4 (Homo sapiens, UniProt Q99607 1-663); settings: protein: recombinant; tags: N-terminal GST; dsDNA, one strand shown
# Method in brief: as §1
# ELK4 = molecular target: T9, ELK4 (Homo sapiens, UniProt P28324-2 1-405); settings: protein: recombinant; tags: N-terminal GST; dsDNA, one strand shown
# T9 sequence: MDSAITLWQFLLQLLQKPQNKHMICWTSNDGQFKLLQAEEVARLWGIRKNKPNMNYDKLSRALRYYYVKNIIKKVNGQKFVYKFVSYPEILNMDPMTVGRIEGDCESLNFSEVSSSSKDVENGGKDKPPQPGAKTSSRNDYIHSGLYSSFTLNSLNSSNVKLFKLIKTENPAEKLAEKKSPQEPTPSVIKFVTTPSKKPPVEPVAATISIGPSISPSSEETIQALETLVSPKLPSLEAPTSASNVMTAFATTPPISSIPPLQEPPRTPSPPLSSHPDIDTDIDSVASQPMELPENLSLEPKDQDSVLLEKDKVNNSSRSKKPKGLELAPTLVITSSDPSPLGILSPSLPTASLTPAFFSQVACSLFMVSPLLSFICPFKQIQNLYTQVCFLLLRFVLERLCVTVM
# Method in brief: as §1
# ETV2 = molecular target: T10, ETV2 (Homo sapiens, UniProt O00321 1-342); settings: protein: recombinant; tags: N-terminal GST; dsDNA, one strand shown
# T10 sequence: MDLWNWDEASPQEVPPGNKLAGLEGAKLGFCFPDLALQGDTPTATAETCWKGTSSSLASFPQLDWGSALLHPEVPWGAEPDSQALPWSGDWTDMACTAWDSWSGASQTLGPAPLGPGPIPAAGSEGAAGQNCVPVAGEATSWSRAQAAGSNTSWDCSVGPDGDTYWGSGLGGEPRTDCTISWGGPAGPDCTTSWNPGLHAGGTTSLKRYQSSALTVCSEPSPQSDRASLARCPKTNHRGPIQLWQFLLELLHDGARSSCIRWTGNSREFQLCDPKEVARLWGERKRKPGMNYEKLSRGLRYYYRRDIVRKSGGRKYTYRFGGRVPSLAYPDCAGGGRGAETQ
# Method in brief: as §1
# ELF3 = molecular target: T11, ELF3 (Homo sapiens, UniProt P78545 1-371); settings: protein: recombinant; tags: N-terminal GST; dsDNA, one strand shown
# T11 sequence: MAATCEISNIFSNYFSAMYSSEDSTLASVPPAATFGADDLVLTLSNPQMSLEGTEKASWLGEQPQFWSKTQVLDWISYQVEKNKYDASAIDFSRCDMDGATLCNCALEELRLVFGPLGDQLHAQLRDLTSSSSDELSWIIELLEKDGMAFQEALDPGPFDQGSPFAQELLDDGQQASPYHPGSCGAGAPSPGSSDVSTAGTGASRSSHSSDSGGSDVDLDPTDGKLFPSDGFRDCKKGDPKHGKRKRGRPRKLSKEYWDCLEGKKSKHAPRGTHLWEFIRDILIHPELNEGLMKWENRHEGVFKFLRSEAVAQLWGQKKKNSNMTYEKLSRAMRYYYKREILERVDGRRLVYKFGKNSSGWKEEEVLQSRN
# Method in brief: as §1
# CRX = CRX (Homo sapiens, UniProt O43186 1-299); settings: protein: recombinant; tags: N-terminal GST; dsDNA, one strand shown
# Method in brief: as §1
# ETV1 = ETV1 (Homo sapiens, UniProt P50549 1-477); settings: protein: recombinant; tags: N-terminal GST; dsDNA, one strand shown
# Method in brief: as §1
# Chain of HSF1 (Q00613 whole entry): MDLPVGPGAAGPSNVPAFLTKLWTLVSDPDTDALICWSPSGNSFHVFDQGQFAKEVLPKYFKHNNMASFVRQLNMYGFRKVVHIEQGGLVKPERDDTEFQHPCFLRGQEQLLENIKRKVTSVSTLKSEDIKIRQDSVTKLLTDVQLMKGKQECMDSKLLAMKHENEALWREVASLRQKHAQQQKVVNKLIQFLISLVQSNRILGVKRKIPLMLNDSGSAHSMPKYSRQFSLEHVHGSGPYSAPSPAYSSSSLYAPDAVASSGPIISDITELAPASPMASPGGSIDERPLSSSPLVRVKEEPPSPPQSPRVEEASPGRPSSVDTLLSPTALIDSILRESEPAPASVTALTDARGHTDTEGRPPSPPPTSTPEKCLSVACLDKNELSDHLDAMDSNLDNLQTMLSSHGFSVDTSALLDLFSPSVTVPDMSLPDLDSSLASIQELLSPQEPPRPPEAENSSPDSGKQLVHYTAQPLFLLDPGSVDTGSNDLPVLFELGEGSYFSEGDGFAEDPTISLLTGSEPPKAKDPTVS
# Chain of ETV5 (P41161 whole entry): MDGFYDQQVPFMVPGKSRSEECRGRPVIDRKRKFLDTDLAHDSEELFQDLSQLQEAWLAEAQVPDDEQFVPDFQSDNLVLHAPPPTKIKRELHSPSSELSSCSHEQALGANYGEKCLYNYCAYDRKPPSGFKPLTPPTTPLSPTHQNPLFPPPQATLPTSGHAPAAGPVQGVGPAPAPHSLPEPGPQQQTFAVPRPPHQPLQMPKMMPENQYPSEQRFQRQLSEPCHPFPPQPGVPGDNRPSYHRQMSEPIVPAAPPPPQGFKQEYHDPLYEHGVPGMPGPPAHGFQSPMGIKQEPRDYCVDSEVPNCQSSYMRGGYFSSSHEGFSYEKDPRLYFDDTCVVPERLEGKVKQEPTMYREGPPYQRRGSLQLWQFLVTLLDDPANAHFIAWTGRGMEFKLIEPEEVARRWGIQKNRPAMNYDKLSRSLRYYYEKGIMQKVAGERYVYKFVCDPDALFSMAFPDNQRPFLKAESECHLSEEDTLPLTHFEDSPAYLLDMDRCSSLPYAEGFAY
# Chain of SPIB (Q01892 whole entry): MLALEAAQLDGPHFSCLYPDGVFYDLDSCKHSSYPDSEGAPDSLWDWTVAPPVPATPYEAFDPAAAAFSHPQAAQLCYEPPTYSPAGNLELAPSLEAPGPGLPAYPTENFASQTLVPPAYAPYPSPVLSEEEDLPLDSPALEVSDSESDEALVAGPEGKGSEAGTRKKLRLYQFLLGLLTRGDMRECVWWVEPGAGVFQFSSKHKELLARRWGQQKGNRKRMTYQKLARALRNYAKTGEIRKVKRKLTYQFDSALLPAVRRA
# Chain of CRX (O43186 whole entry): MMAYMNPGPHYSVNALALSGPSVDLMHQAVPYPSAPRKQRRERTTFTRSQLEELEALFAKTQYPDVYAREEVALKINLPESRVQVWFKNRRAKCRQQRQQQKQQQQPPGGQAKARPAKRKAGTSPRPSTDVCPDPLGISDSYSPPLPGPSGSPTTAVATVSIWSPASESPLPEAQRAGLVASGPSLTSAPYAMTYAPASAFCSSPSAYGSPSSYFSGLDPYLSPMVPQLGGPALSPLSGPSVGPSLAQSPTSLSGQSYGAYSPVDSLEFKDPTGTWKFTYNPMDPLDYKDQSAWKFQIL
# Chain of ELF4 (Q99607 whole entry): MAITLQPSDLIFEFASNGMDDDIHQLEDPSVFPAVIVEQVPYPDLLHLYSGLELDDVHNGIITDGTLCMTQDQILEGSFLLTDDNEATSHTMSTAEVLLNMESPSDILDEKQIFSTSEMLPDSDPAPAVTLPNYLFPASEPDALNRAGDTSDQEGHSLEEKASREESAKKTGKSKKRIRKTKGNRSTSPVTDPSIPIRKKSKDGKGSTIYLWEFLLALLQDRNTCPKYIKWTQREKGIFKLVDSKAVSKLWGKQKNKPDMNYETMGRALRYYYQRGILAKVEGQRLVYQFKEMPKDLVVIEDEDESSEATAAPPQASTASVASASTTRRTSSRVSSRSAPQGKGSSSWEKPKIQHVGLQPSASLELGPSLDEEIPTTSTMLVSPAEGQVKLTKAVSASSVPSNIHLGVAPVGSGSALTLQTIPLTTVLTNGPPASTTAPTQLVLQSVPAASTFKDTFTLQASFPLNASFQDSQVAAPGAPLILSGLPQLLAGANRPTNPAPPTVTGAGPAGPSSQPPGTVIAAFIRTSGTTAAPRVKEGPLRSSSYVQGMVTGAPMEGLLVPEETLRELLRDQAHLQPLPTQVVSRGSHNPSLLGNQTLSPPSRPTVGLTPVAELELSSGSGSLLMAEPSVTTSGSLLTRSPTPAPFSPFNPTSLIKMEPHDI
# Chain of ELF1 (P32519 whole entry): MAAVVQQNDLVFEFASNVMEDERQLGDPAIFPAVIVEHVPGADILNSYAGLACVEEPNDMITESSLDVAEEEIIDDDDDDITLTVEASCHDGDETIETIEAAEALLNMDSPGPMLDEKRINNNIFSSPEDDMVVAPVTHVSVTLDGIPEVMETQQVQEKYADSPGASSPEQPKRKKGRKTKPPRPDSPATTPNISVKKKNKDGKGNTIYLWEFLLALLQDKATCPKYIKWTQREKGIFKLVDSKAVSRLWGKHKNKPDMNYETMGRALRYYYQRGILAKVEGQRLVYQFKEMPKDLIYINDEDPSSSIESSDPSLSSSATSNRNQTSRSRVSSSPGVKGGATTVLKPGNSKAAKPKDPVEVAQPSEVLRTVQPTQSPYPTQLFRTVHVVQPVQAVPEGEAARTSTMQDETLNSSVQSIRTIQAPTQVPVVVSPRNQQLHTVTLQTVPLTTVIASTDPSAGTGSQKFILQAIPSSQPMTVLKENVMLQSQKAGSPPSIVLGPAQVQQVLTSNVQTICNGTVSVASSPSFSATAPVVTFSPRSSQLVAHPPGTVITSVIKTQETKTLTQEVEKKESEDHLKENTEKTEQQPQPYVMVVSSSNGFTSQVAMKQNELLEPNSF
# Chain of ETV1 (P50549 whole entry): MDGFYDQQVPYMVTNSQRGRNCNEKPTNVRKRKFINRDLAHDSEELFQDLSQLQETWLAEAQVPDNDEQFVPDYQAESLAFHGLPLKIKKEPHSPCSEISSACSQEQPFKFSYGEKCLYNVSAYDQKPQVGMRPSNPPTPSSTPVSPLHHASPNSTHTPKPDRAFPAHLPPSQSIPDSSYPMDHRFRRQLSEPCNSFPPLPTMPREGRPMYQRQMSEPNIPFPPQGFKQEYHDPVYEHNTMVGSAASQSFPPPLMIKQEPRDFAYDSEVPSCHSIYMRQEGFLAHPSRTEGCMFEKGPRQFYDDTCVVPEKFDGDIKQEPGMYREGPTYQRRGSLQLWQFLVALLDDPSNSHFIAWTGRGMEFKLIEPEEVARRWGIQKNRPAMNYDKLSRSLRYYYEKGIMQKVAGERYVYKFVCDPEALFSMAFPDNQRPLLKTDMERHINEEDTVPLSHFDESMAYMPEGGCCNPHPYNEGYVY
sequence,measurement,setting,value
TAGTTC,binding signal,FLI1,"1.47 fold enrichment (6-mer frequency, TF over GST control)"
same,binding signal,ELK1,"1.41 fold enrichment (6-mer frequency, TF over GST control)"
same,binding signal,GABPA,"1.28 fold enrichment (6-mer frequency, TF over GST control)"
same,binding signal,ERG,"1.45 fold enrichment (6-mer frequency, TF over GST control)"
same,binding signal,ELF1,"1.37 fold enrichment (6-mer frequency, TF over GST control)"
same,binding signal,EHF,"1.3 fold enrichment (6-mer frequency, TF over GST control)"
same,binding signal,SPI1,"1.43 fold enrichment (6-mer frequency, TF over GST control)"
same,binding signal,SPIB,"1.51 fold enrichment (6-mer frequency, TF over GST control)"
same,binding signal,ELK3,"1.15 fold enrichment (6-mer frequency, TF over GST control)"
same,binding signal,FEV,"1.28 fold enrichment (6-mer frequency, TF over GST control)"
same,binding signal,ETV5,"1.41 fold enrichment (6-mer frequency, TF over GST control)"
same,binding signal,HSF1,"1.45 fold enrichment (6-mer frequency, TF over GST control)"
same,binding signal,SPIC,"1.47 fold enrichment (6-mer frequency, TF over GST control)"
same,binding signal,ELF4,"1.43 fold enrichment (6-mer frequency, TF over GST control)"
same,binding signal,ELK4,"1.49 fold enrichment (6-mer frequency, TF over GST control)"
same,binding signal,ETV2,"1.4 fold enrichment (6-mer frequency, TF over GST control)"
same,binding signal,ELF3,"1.49 fold enrichment (6-mer frequency, TF over GST control)"
same,binding signal,CRX,"1.23 fold enrichment (6-mer frequency, TF over GST control)"
same,binding signal,ETV1,"1.4 fold enrichment (6-mer frequency, TF over GST control)"
